Compound activity: PubChem BioAssay, National Center for Advancing Translational Sciences (NCATS)
KAT2A inh: qHTS Assay for Inhibitors of GCN5L2; Histone acetyltransferase KAT2A (Homo sapiens), Q92830; GCN5L2 HAT assay, ThioGlo1 CoA-SH fluorescence; AID 504327, 2011; Potency, µM (highest dose often 58.9 µM), usual class: inhibitors; hit rate 0.21% among 390,000
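Free CoA generated was detected with ThioGlo1 (50uM) fluorescence at Ex340nm/Em540nm, read immediately and after 20 min at room temperature. Enzyme, 20 nM in HEPES pH 7.5 buffer, saw compounds 15 min before adding 75uM H3(1-25) peptide and 70uM acetyl-CoA.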
TDP1 cell CPT: qHTS for Inhibitors of human tyrosyl-DNA phosphodiesterase 1 (TDP1): qHTS in cells in presence of CPT. chicken DT40 Tdp1-/-;hTDP1 cells + 20 nM CPT, ATP luminescence, 48 h. Potency, µM (titrated, usually from 46.2 µM), most hits filed as inhibitors. hit rate 12% among 420,000. AID 686979, 2013; further: nearly all actives have a fitted effect of over 55% in size
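Chicken DT40 Tdp1-/- cells stably complemented with human TDP1 were seeded at 400 cells/well in medium containing 20 nM camptothecin, exposed to pin-transferred compounds, and grown at 37 °C for at least 48 hr. Viability was read as ATP luminescence.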
TDP1 block: qHTS Assay for Inhibitors of Tyrosyl-DNA Phosphodiesterase (TDP1); Tyrosyl-DNA phosphodiesterase 1 (Homo sapiens), Q9NUW8; recombinant TDP1, AlphaScreen DNA substrate cleavage; Potency, µM (highest dose often 130 µM), usual class: inhibitors; hit rate 0.28% among 350,000; further: nearly all actives have a fitted effect of over 40% in size
Target sequence (Q9NUW8 whole entry, looked up): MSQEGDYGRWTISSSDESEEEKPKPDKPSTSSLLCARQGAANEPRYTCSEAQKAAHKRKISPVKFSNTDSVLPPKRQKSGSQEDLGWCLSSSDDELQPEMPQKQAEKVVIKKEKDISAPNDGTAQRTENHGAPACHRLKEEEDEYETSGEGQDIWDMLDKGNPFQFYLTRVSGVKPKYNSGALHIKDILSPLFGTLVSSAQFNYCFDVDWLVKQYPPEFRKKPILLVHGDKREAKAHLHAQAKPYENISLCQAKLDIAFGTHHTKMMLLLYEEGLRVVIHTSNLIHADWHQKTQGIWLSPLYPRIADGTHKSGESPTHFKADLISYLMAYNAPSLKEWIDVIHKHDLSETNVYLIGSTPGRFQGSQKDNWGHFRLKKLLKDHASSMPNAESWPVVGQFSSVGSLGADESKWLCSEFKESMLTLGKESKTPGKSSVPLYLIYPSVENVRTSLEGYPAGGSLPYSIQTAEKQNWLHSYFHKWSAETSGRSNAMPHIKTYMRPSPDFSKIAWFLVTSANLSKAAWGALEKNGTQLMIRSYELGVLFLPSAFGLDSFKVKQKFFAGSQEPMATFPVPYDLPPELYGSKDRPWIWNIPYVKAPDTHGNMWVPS
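Recombinant human Tdp1 (E. coli-expressed, 1 nM final) preincubated with compounds 15 min at room temperature, then 5'-biotin/3'-phosphotyrosine-FITC DNA substrate (15 nM final) added for 5 min. AlphaScreen beads (10 ug/ml final) added 10 min; cleavage lowers signal.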
TDP1 cell noCPT: qHTS for Inhibitors of human tyrosyl-DNA phosphodiesterase 1 (TDP1): qHTS in cells in absence of CPT; DT40 Tdp1-/- hTDP1 cells, no CPT, ATP luminescence, 48 h; Potency, µM (series often up to 46.2 µM), hits mostly inhibitors; hit rate 15% among 420,000; AID 686978, 2013; further: nearly all actives have a fitted effect of over 55% in size
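Luminescent ATP content (CellTiter-Glo) served as the growth readout. Knockout chicken DT40 cells expressing human TDP1 were exposed to compounds without camptothecin for a minimum 48 hr at 37 °C.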
VDR inh: Inhibitors of the vitamin D receptor (VDR): qHTS | Vitamin D3 receptor (Homo sapiens), P11473 | VDR-SRC2-3 peptide fluorescence polarization, 2 h | Potency, µM, usual class: inhibitors | hit rate 0.93% among 400,000
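Reagent solutions, kept cold and dark, are dispensed first; compounds are then pinned in at 23 nl, plates briefly spun, and incubated 2 h at ambient temperature. Inhibition of VDR–SRC2-3 peptide binding is read by fluorescence polarization.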
PLK1 PBD block: qHTS for Inhibitors of PLK1-PDB (polo-like kinase 1 - polo-box domain): Primary Screen | Serine/threonine-protein kinase PLK1 (Homo sapiens), P53350 | Plk1 PBD binding of FITC phosphopeptide, fluorescence polarization | hit rate 2.8% among 360,000 | Potency, µM, hits mostly inhibitors; further: series mostly up to about 57 µM; nearly all actives have a fitted effect of over 65% in size
Hits are given with their value; . = inactive; ? = inconclusive; / = not tested or not shown; [ ] = dose if it differs, or a comment. Compounds with a hit are over-represented: about 18% of the library has one in this group of screens. The call rests on the fitted dose curve; in most records, active means well fitted curve in the direction sought with a large enough effect; inconclusive means small, poorly fitted or top-dose-only effect, or another doubt; inactive means no such curve, though single readings can be large; an effect the other way counts as inactive or inconclusive.

SMILES	KAT2A inh	TDP1 cell CPT	TDP1 block	TDP1 cell noCPT	VDR inh	PLK1 PBD block
Cc1ccc(Cl)cc1NC(=S)NCc1cccn1C	.	?	.	18µM	?	.
COc1ccc(CC(=O)Nc2nc(C)cs2)cc1S(=O)(=O)N1CCOCC1	.	.	.	.	.	.
O=C(CSC1=Nc2ccccc2C2=NC(CCC(=O)NC3CCCCC3)C(=O)N12)Nc1cccc(C(F)(F)F)c1 (centres undefined)	.	?	.[12.3 µM]	23µM	.	/
CC(C)(C)NC(=O)C(c1ccco1)N(Cc1ccc2c(c1)OCO2)C(=O)c1snc(C(N)=O)c1N (centres undefined)	.	.	/	.	.	.
COc1cc(/C=C/c2cc[n+](C)c3ccccc23)cc(OC)c1OC	/	.	/	.	/	/
CC(C#N)(NC(=O)CN1CCN(S(=O)(=O)c2ccccc2C#N)CC1)C1CC1 (centres undefined)	.	.	.	.	.	.
O=C(O)c1ccccc1N=Nc1ccc(O)cc1	/	26µM	/	15µM	?	30µM
C=CCC1(CC=C)CCCN1C(=O)c1cc(COc2cccc(C(F)(F)F)c2)on1	.	14.6µM	.	14.6µM	.	.
Cc1ccc(CSCCNC(=O)CN(c2cccc(C)c2C)S(=O)(=O)c2ccccc2)cc1	.	?	/	?	.	/
CC(C)[C@H](NC(=O)OC(C)(C)C)c1cc(C(=O)N[C@@H](C)c2ccccc2)c(N)s1	/	?	/	?	/	.
CCOC(=O)NC1(NCc2ccccc2)Oc2ccccc2O1	.	?	/	21µM	.	.
O=C(N/N=C/c1cc(Br)ccc1O)c1cccc(N2CCCC2=O)c1	.	1.6µM	.	4.6µM	.	.
Cn1cccc1C(=O)N1CCC2(CCN(C(=O)Nc3cccc(F)c3)CC2)CC1	.	23µM	/	?	.	/
Fc1ccc(/C=C/c2ccc3ccccc3n2)cc1	/	2.8µM	/	2.8µM	/	/
Cc1ccc(S(=O)(=O)NC(=O)C2(C)CCN2C(=O)Cc2ccc(Cl)cc2Cl)nc1 (centres undefined)	/	.	/	.	/	.
CC(CC(=O)Nc1ccc2c(c1)c(=O)n(C)n2-c1cccs1)c1ccccc1 (centres undefined)	/	13µM	/	12µM	/	.
CN(C)c1ccc(/C=C/c2ccnc3cc(Cl)ccc23)cc1	/	?	/	11µM	/	/
O=C(Cc1cccc2ccccc12)NCC(=O)N1CCN(Cc2cccc(C(F)(F)F)c2)CC1	.	10.3µM	.	10.3µM	.	.
CC(=O)N(Cc1ccccc1)C1CC(=O)N(Cc2ccccc2)C1=O (centres undefined)	/	.	/	.	.	.
CCCCn1c(SCC(=O)NCc2ccccc2)nc2ccc(N3CCOCC3)cc2c1=O	.	.	.	1.5µM	.	.
CCOc1ccc(-c2nc(CCl)cs2)cc1OC	.	10µM	.	13µM	.	.
CN(C)c1ccc(/C=C/c2ccnc3c2ccc2c(/C=C/c4ccc(N(C)C)cc4)ccnc23)cc1	/	.	/	.	/	/
O=C(NCC(c1ccc(F)cc1)N1CCOCC1)c1ccc([N+](=O)[O-])o1 (centres undefined)	.	20.6µM	.	25.9µM	.	.
Cc1c(C(=O)Nc2cccc(F)c2)sc2nc(-c3cc4ccccc4oc3=O)[nH]c(=O)c12	.	23µM	.	?	.	/
CN(C)C=NC(=O)c1cn(-c2ccc(F)cc2)c(=O)c2ccccc12	.	.	.	?	.	.
SMILES	KAT2A inh	TDP1 cell CPT	TDP1 block	TDP1 cell noCPT	VDR inh	PLK1 PBD block
CCCCCCCCCCCCCCC1CO1 (centres undefined)	/	/	.	/	/	/
COc1ccc(C(=O)N/C(=C\c2cn(S(=O)(=O)N(C)C)c3ccccc23)C(=O)N2CCOCC2)cc1	.	.	.	.	.	?
COc1cc(C2C(C(=O)c3ccc(C)o3)=C(O)C(=O)N2c2cc(C)on2)ccc1OCc1ccccc1 (centres undefined)	.	?	.	29µM	.	.
Cc1ccc(NC(=O)CCS(=O)(=O)c2cccc3nsnc23)c(C)c1	.	.	.	.	.	/
COc1ccccc1N(CC(=O)Nc1cc(C)cc(C)c1)S(C)(=O)=O	.	?	/	?	.	/
O=[N+]([O-])c1ccc(Oc2cc(NC3CCCCCCC3)c([N+](=O)[O-])cc2[N+](=O)[O-])cc1	.	?	/	.	.	.
C/C(=N\NC(=O)C(C)n1nc(C)c([N+](=O)[O-])c1C)c1ccccc1O (centres undefined)	.	4.11µM	.	1.84µM	.	.
CC1CCN(CC(=O)NCc2ccccc2)CC1	.	.	.	.	.	.
COc1cccc(CN(C)C(=O)c2cnn(-c3nccc(-c4ccc5c(c4)OCO5)n3)c2C)c1	/	.[9.04 µM]	/	.	/	/
COc1ccc(CN(C(=O)c2nsc(Cl)c2Cl)C(C(=O)NC2CCCC2)c2ccc(C)cc2)cc1 (centres undefined)	.	12µM	.	15µM	.	.
Cc1csc2nc(COC(=O)c3cccc(NC(=O)COc4ccccc4Cl)c3)cc(=O)n12	.	?	.	?	.	/
COc1cc2c(cc1OC)CN(CC(=O)Nc1cccc([N+](=O)[O-])c1)CC2	.	?	/	16µM	.	.
Cc1cccc(C(=O)N2CCc3cc(CNC(=O)c4cc5ccccc5[nH]4)ccc32)c1	.	.	.	.	.	/
CC(C)[C@@H](C)/C=C/[C@@H](C)[C@H]1CC[C@H]2/C(=C/C=C3\C[C@@H](O)CC[C@@H]3C)CCC[C@]12C	/	?	/	17µM	/	/
CN(C)CCNc1ccc2ncn3c4ccc(O)cc4c(=O)c1c23	/	0.052µM	/	0.023µM	.	12µM
Cc1c(C(=O)N2CC3CCC2C3)sc2ncnc(NCCc3c[nH]c4ccccc34)c12 (centres undefined)	/	?	/	23µM	/	/
